# PubChem BioAssay (NCATS)
# Results filed as inconclusive are left out. A number with no mark means an inactive call. Calls come from the whole dose curve; as a rule, active = well fitted inhibition curve with a large enough effect; inconclusive = small, poorly fitted or top-dose-only effect; inactive = flat fitted curve, though single readings scatter.
# System: CP203
# Test: qHTS profiling for inhibitors of Plasmodium falciparum proliferation (AID 504749);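 note: 0% = DMSO vehicle and full inhibition = artemisinin control; nearly all actives have a fitted effect of over 60% in size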
# Conditions: P. falciparum in erythrocytes, SYBR Green DNA, 72 h; series mostly up to 28.7 µM; activity, negative = inhibition: at the top concentration
# Summary of the method: (§1)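 Readout was DNA-dye fluorescence from lysed cultures, ex 485/em 535 nm. Parasitized red cells had grown 72 h with compound; data scaled between 0.29 uM artemisinin and DMSO wells and corrected using vehicle-only plates.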
row,SMILES,"activity, negative = inhibition"
1,COc1cc(S(C)=O)ccc1-c1nc2ncccc2[nH]1 (stereo not given),-11.5%
2,CCOc1ccc(S(=O)(=O)O)c2cccnc12,-0.477%
3,NC(=S)NS(=O)(=O)c1ccc(N)cc1,3.38%
4,C[C@]12CC[C@@H]3c4ccc(OC(=O)c5ccccc5)cc4CC[C@H]3[C@@H]1CC[C@@H]2O,7.83%
5,CC(CCc1ccc(O)cc1)NCC(O)c1ccc(O)cc1 (stereo not given),2.07%
6,FC(F)(F)C(F)(F)C(F)(F)C(F)(F)C(F)(F)C(F)(F)F,6.34%
7,CN(C)CCOc1ccc(/C(=C(/CCCl)c2ccccc2)c2ccccc2)cc1,-7.29%
8,CNC(=O)OCc1cccc(COC(=O)NC)n1,-1.28%
9,NCC[C@H](O)C(=O)N[C@@H]1C[C@H](N)[C@@H](O[C@H]2O[C@H](CN)[C@@H](O)[C@H](O)[C@H]2O)[C@H](O)[C@H]1O[C@H]1O[C@H](CO)[C@@H](O)[C@H](N)[C@H]1O,1.04%
10,NC(N)=O,1.88%
11,CC1CCCCN1CCCOC(=O)c1ccccc1 (stereo not given),-13.5%
12,COC(=O)CCC[N+](C)(C)C,11.8%
13,COC(=O)CC[C@H](N)C(=O)O,-0.666%
14,O=C(OCc1ccccc1)c1ccc(O)cc1,-1.42%
15,CC(C)(CO)[C@@H](O)C(=O)NCCC(=O)NCCSSCCNC(=O)CCNC(=O)[C@H](O)C(C)(C)CO,5.06%
16,COC(=O)c1ccccc1O,0.892%
17,OC[C@H]1O[C@@](CO)(O[C@H]2O[C@H](CO)[C@@H](O)[C@H](O)[C@H]2O)[C@@H](O)[C@@H]1O,13%
18,Nc1nccs1,-4.01%
19,c1ccc2ccccc2c1,-4.24%
20,O=S(=O)(O)CCCS(=O)(=O)O,-14.1%

row,SMILES,"activity, negative = inhibition"
1,O=C1c2ccccc2C(=O)c2c1ccc(O)c2O,-0.897%
2,O=C(NNCNNC(=O)c1ccncc1)c1ccncc1,17.4%
3,[O]=[Bi][O]C(=O)[O][Bi]=[O],-0.189%
4,C=CCN1CCCC1CNC(=O)c1cc(S(N)(=O)=O)cc(OC)c1OC (stereo not given),3.88%
5,CC(C)[C@H](N)C(=O)OCC(CO)OCn1cnc2c(=O)[nH]c(N)nc21 (stereo not given in full),-4.31%
6,CCCCCCCCCCCCCCCCCC(=O)OC[C@@H](O)[C@H]1OC[C@H](O)[C@H]1O,-2.28%
7,CC(=O)[C@H]1CC[C@H]2[C@@H]3C=CC4=CC(=O)CC[C@@]4(C)[C@H]3CC[C@]12C,2.32% [at 12.8 µM]
8,CCCC(=O)O,-1.59%
9,CC1(C)S[C@@H]2[C@H](NC(=O)C3(N)CCCCC3)C(=O)N2[C@H]1C(=O)O,1.12%
10,CCCCCCCCCCCC(=O)OCC(O)CO (stereo not given),-0.456%
11,CCOc1ccc(NC(=S)Nc2ccc(OCC)cc2)cc1,0.329%
12,C[C@H](CCC(=O)O)[C@H]1CC[C@H]2[C@@H]3CC[C@@H]4C[C@H](O)CC[C@]4(C)[C@H]3C[C@H](O)[C@]12C,-1.22%
13,CC(C)(COP(=O)(O)OP(=O)(O)OC[C@H]1O[C@@H](n2cnc3c(N)ncnc32)[C@H](O)[C@@H]1OP(=O)(O)O)C(O)C(=O)NCCC(=O)NCCS (stereo not given in full),0.287%
14,O=C(CCCCCCCCCCCCC1CCCC1)Nc1ccc(S(=O)(=O)c2ccc(NC(=O)CCCCCCCCCCCCC3CCCC3)cc2)cc1,-9.34%
15,Nc1nc(=O)n([C@@H]2CS[C@H](CO)O2)cc1F,0.31%
16,O=C(O)CCC/C=C\C[C@@H]1[C@@H](/C=C/[C@@H](O)COc2cccc(C(F)(F)F)c2)[C@H](O)C[C@@H]1O,-0.979%
17,Cc1c(Cl)cccc1Nc1ncccc1C(=O)O,1.59%
18,CC(C)=CCC/C(C)=C/CC/C(C)=C/CC/C=C(\C)CC/C=C(\C)CCC=C(C)C,6.37%
19,CC(=O)Nc1ccc(OC(C)=O)cc1,-1.64%
20,CC(=O)N[C@@H]1C(O[C@H]2O[C@H](C(=O)O)C(O)[C@H](O)[C@H]2O)[C@H](O)[C@@H](CO)O[C@H]1O[C@@H]1C(C(=O)O)O[C@@H](O[C@H]2[C@H](O)[C@@H](CO)OC(O)[C@@H]2NC(C)=O)[C@H](O)[C@H]1O (stereo not given in full),13.6%

# System: CP211
# Test: as above
# Conditions: P. falciparum in erythrocytes, SYBR Green DNA, 72 h; series mostly up to 28.7 µM; activity, negative = inhibition: at the top concentration
# Summary of the method: as §1
row,SMILES,"activity, negative = inhibition"
1,COc1cc(S(C)=O)ccc1-c1nc2ncccc2[nH]1 (stereo not given),-6.9%
2,CCOc1ccc(S(=O)(=O)O)c2cccnc12,0.856%
3,NC(=S)NS(=O)(=O)c1ccc(N)cc1,3.57%
4,C[C@]12CC[C@@H]3c4ccc(OC(=O)c5ccccc5)cc4CC[C@H]3[C@@H]1CC[C@@H]2O,2.49%
5,CC(CCc1ccc(O)cc1)NCC(O)c1ccc(O)cc1 (stereo not given),-0.256%
6,FC(F)(F)C(F)(F)C(F)(F)C(F)(F)C(F)(F)C(F)(F)F,-0.268%
7,CN(C)CCOc1ccc(/C(=C(/CCCl)c2ccccc2)c2ccccc2)cc1,-1.2%
8,CNC(=O)OCc1cccc(COC(=O)NC)n1,3.19%
9,NCC[C@H](O)C(=O)N[C@@H]1C[C@H](N)[C@@H](O[C@H]2O[C@H](CN)[C@@H](O)[C@H](O)[C@H]2O)[C@H](O)[C@H]1O[C@H]1O[C@H](CO)[C@@H](O)[C@H](N)[C@H]1O,-1.38%
10,NC(N)=O,-1.34%
11,CC1CCCCN1CCCOC(=O)c1ccccc1 (stereo not given),0.0141%
12,COC(=O)CCC[N+](C)(C)C,1.79%
13,COC(=O)CC[C@H](N)C(=O)O,-9.01%
14,O=C(OCc1ccccc1)c1ccc(O)cc1,-13.9%
15,CC(C)(CO)[C@@H](O)C(=O)NCCC(=O)NCCSSCCNC(=O)CCNC(=O)[C@H](O)C(C)(C)CO,2.12%
16,COC(=O)c1ccccc1O,-9.91%
17,OC[C@H]1O[C@@](CO)(O[C@H]2O[C@H](CO)[C@@H](O)[C@H](O)[C@H]2O)[C@@H](O)[C@@H]1O,2.75%
18,Nc1nccs1,2.03%
19,c1ccc2ccccc2c1,0.961%
20,O=S(=O)(O)CCCS(=O)(=O)O,8.05%

row,SMILES,"activity, negative = inhibition"
1,O=C1c2ccccc2C(=O)c2c1ccc(O)c2O,-1.28%
2,O=C(NNCNNC(=O)c1ccncc1)c1ccncc1,7.67%
3,[O]=[Bi][O]C(=O)[O][Bi]=[O],-1.7%
4,C=CCN1CCCC1CNC(=O)c1cc(S(N)(=O)=O)cc(OC)c1OC (stereo not given),0.113%
5,CC(C)[C@H](N)C(=O)OCC(CO)OCn1cnc2c(=O)[nH]c(N)nc21 (stereo not given in full),-2.58%
6,CCCCCCCCCCCCCCCCCC(=O)OC[C@@H](O)[C@H]1OC[C@H](O)[C@H]1O,-0.986%
7,CC(=O)[C@H]1CC[C@H]2[C@@H]3C=CC4=CC(=O)CC[C@@]4(C)[C@H]3CC[C@]12C,-7.83% [at 12.8 µM]
8,CCCC(=O)O,-0.487%
9,CC1(C)S[C@@H]2[C@H](NC(=O)C3(N)CCCCC3)C(=O)N2[C@H]1C(=O)O,1.78%
10,CCCCCCCCCCCC(=O)OCC(O)CO (stereo not given),5.52%
11,CCOc1ccc(NC(=S)Nc2ccc(OCC)cc2)cc1,-8.15%
12,C[C@H](CCC(=O)O)[C@H]1CC[C@H]2[C@@H]3CC[C@@H]4C[C@H](O)CC[C@]4(C)[C@H]3C[C@H](O)[C@]12C,0.0575%
13,CC(C)(COP(=O)(O)OP(=O)(O)OC[C@H]1O[C@@H](n2cnc3c(N)ncnc32)[C@H](O)[C@@H]1OP(=O)(O)O)C(O)C(=O)NCCC(=O)NCCS (stereo not given in full),6.19%
14,O=C(CCCCCCCCCCCCC1CCCC1)Nc1ccc(S(=O)(=O)c2ccc(NC(=O)CCCCCCCCCCCCC3CCCC3)cc2)cc1,-0.258%
15,Nc1nc(=O)n([C@@H]2CS[C@H](CO)O2)cc1F,1.67%
16,O=C(O)CCC/C=C\C[C@@H]1[C@@H](/C=C/[C@@H](O)COc2cccc(C(F)(F)F)c2)[C@H](O)C[C@@H]1O,-1.31%
17,Cc1c(Cl)cccc1Nc1ncccc1C(=O)O,-1.22%
18,CC(C)=CCC/C(C)=C/CC/C(C)=C/CC/C=C(\C)CC/C=C(\C)CCC=C(C)C,3.23%
19,CC(=O)Nc1ccc(OC(C)=O)cc1,-2.58%
20,CC(=O)N[C@@H]1C(O[C@H]2O[C@H](C(=O)O)C(O)[C@H](O)[C@H]2O)[C@H](O)[C@@H](CO)O[C@H]1O[C@@H]1C(C(=O)O)O[C@@H](O[C@H]2[C@H](O)[C@@H](CO)OC(O)[C@@H]2NC(C)=O)[C@H](O)[C@H]1O (stereo not given in full),4.63%
